In all, about 340,000 compounds went through this assay and about 5,100 (1.5%) were called active. This is one part of a sample in which actives are shown more often than they occur.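 Rule for the calls: active = mean Tm shift, scaled 0 neutral to 100 positive control, at about 1.3% or above, every replicate too (limit read from the data); inconclusive = no clear call, values can overlap the other calls; inactive = the rest.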

Experimental findings from PubChem BioAssay AID651658 (Broad Institute, 2012) are described below.

The target of this assay is Fibroblast growth factor 22 (Homo sapiens) (UniProt Q9HCT0). The assay is described as follows: binders of human FGF22 protein, primary screen, FGF22 synaptogenesis inhibitor project, biophysical, thermal shift, single point (AID 651658). Particulars: recombinant FGF22 thermal shift, SYPRO orange fluorescence; at 9.99 µM; hits give high values; percent of sucrose octasulfate shift, DMSO zero.
Chain of Fibroblast growth factor 22 (Homo sapiens) (Q9HCT0 whole entry, looked up): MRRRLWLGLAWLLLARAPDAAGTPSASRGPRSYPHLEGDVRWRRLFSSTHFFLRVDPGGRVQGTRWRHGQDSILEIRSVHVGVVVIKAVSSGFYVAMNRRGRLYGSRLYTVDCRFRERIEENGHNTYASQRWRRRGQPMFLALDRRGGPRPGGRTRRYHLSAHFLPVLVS
Regarding `COc1ccccc1-n1c(SCC(=O)Nc2ccc(Cl)cc2)nc(O)c(Cc2ccccc2)c1=O`, the activity (Tm shift, normalised) was 43.9% (active). The figure for `CO[C@@H]1CN(C)C(=O)c2cc(NS(C)(=O)=O)ccc2OC[C@@H](C)N(C(=O)C2CCC2)C[C@@H]1C` is -0.13% (inactive); for `O=C(COc1coc(CN2CCN(c3ccccc3F)CC2)cc1=O)N1CCc2ccccc21` it is -0.217% (inactive); for `O=C(Nc1ccc(F)cc1)N1CCCCN2[C@H](CO)[C@H](c3ccc(-c4ccncc4)cc3)[C@@H]2C1` it is -0.055% (inactive). `COc1ccc2c3c(n(C)c2c1)[C@H](CO)N(C(C)=O)CC31CCN(Cc2cccnc2)CC1`: the activity (Tm shift, normalised) was -0.052% (inactive).

As to `Cc1noc(C)c1NC(=O)Nc1ccc2c(c1)C(=O)N([C@H](C)CO)C[C@@H](C)[C@@H](CN(C)S(=O)(=O)c1ccc(Cl)cc1)OCCCC[C@H](C)O2`, the activity (Tm shift, normalised) was -0.533% (inactive). Turning to `O=C(OCc1ccc(-c2ccccc2)cc1)c1cccc(O)c1`, the activity (Tm shift, normalised) was -0.21% (inactive).

`C[C@H](O)C#Cc1cnc2c(c1)C(=O)N([C@H](C)CO)C[C@@H](C)[C@H](CN(C)CC1CCCCC1)O2`: the activity (Tm shift, normalised) is -0.028% (inactive). Turning to `CCCC(=O)Nc1ccc2c(c1)C(=O)N(C)C[C@H](OC)[C@@H](C)CN[C@H](C)CO2`, the activity (Tm shift, normalised) was -0.019% (inactive). Take `CCCN1C[C@@H](C)[C@@H](OC)CN(C)C(=O)c2cc(NC(=O)CC(F)(F)F)ccc2OC[C@H]1C`: the activity (Tm shift, normalised) was 0.002% (inactive). Regarding `O=[N+]([O-])c1ccc(N2CCN(CC(O)COc3ccccc3)CC2)cc1` (stereo unspecified), the activity (Tm shift, normalised) is 43.9% (active).

In the case of `CCCc1cn(CC[C@H]2CC[C@@H](NS(=O)(=O)c3ccccc3Cl)[C@@H](CO)O2)nn1`, the activity (Tm shift, normalised) was -0.219% (inactive).

Regarding `Cc1ccc(CS(=O)(=O)CCC(=O)NCc2ccc(F)cc2)cc1`, the activity (Tm shift, normalised) is -0.138% (inactive).

`CO[C@@H]1CN(C)C(=O)c2cc(NC(=O)CC(F)(F)F)ccc2OC[C@H](C)N(S(=O)(=O)c2cn(C)cn2)C[C@H]1C`: the activity (Tm shift, normalised) is -0.268% (inactive). As to `COC(=O)[C@]1(C)N[C@H](CN(C)C(=O)c2ccc(C(C)(C)C)cc2)[C@@H]2C(=O)N(C)C(=O)[C@@H]21`, the activity (Tm shift, normalised) was 0.232% (inactive). Turning to `O=C(N[C@@H]1CC[C@@H](CC(=O)N2CCc3ccccc3C2)O[C@H]1CO)C1CCC1`, the activity (Tm shift, normalised) is -0.096% (inactive). The same measure for `C/C=C/c1cnc2c(c1)C(=O)N([C@@H](C)CO)C[C@@H](C)[C@@H](CN(C)S(=O)(=O)c1ccccc1F)O2`: 0.721% (inactive). The figure for `COc1ccccc1N(CC(=O)Nc1ccc(C(F)(F)F)cc1)S(C)(=O)=O` is 43.3% (active); for `COc1cccc(NC(=O)N2C3CCCC2CC(NC(C)=O)C3)c1` (stereo unspecified) it is 0.301% (inactive). The figure for `C[C@H](CO)N1C[C@H](C)[C@@H](CN(C)C)Oc2ccc(N(C)C)cc2C1=O` is 1.41% (active); for `C[C@H]1CN([C@@H](C)CO)C(=O)c2cc(-c3cccc(F)c3)cnc2O[C@@H]1CN(C)Cc1cncnc1` it is 0.062% (inactive). For `CCCC(=O)N1CC2(CCN(C(=O)C3CC3)CC2)c2c(n(C)c3cc(OC)ccc23)[C@H]1CO`, the activity (Tm shift, normalised) was 0.143% (inactive). With `Cc1cccc(S(=O)(=O)N2C[C@@H](O)COC[C@H]3O[C@H](CC(=O)N4CCN(C)CC4)CC[C@@H]32)c1`, the activity (Tm shift, normalised) was -0.222% (inactive).

For the compound `COc1cccc(-c2ccc3c(c2)[C@@H]2[C@@H](CCN2S(=O)(=O)C2=NC(C)C=N2)[C@@H](CO)N3C)c1` (stereo partly specified), the activity (Tm shift, normalised) was -0.294% (inactive). For `CCCC#Cc1ccc([C@H]2[C@H]3CN(C(=O)Nc4cccc(F)c4)CC(=O)N3[C@H]2CO)cc1`, the activity (Tm shift, normalised) was 0.366% (inactive). The figure for `Cc1cccc(C)c1NC(=S)N1CCCCCC1` is -0.275% (inactive).

Take `COc1ccccc1NC(=O)N1C[C@@H](O)COC[C@H]2O[C@@H](CC(=O)NCc3ccccc3)CC[C@@H]21`: the activity (Tm shift, normalised) was -0.018% (inactive). For `CN1C(=O)c2cc(NC(=O)c3cnccn3)ccc2OC[C@H]2O[C@@H](CC(=O)NCC3CCCCC3)CC[C@@H]21`, the activity (Tm shift, normalised) was -0.186% (inactive). The figure for `CC(=O)N1[C@@H](CO)[C@@H](c2ccccc2)[C@@H]1CN(C)C(=O)CN1CCOCC1` is 0.044% (inactive); for `CO[C@@H]1CN(C)C(=O)c2cc(NC(=O)c3ccccc3F)ccc2OC[C@H](C)N(C(C)=O)C[C@@H]1C` it is 0.052% (inactive); for `CO[C@H](CN(C)C(=O)c1cnccn1)[C@@H](C)CN([C@@H](C)CO)S(=O)(=O)c1ccc(C)cc1` it is 0.044% (inactive). On to `CC(C)[C@@H]1COCn2nncc2CCCC(=O)N1`, for which the activity (Tm shift, normalised) is -0.193% (inactive). Take `C[C@H]1CCCCO[C@H](CN(C)CC2CC2)[C@@H](C)CN([C@@H](C)CO)C(=O)c2cc(NC(=O)CCC(F)(F)F)ccc2O1`: the activity (Tm shift, normalised) is 0.058% (inactive). The figure for `O=C(Nc1ccccc1Cl)NC1(C(=O)N2CCOCC2)CCCCC1` is -0.339% (inactive); for `COc1ccc2c3c([nH]c2c1)[C@@H](CO)N(C(=O)C1CC1)CC31CCN(Cc2nccs2)CC1` it is 0.119% (inactive). The figure for `CCC(=O)Nc1ccc2c(c1)C(=O)N(C)C[C@H](OC)[C@H](C)CN(C(=O)c1ccccc1F)[C@@H](C)CO2` is 0.053% (inactive); for `CC(=O)c1c(C)[nH]c(C(=O)Nc2cc(S(=O)(=O)N(C)C)ccc2C)c1C` it is 43.3% (active); for `CCN(CC)S(=O)(=O)c1ccc(Cl)c(C(=O)NCCN2CCOCC2)c1` it is -0.116% (inactive). Turning to `O=C(COC(=O)c1cc2c(s1)CCCC2)NCc1ccccc1Cl`, the activity (Tm shift, normalised) is 2.24% (active). Consider `O=C1C=C(c2ccccc2)CCC1`, for which the activity (Tm shift, normalised) is 43.9% (active). The same measure for `CCc1nnc(NS(=O)(=O)c2ccc(NC(=S)NC(=O)c3cccs3)cc2)s1`: 0.364% (inactive). For `CCCNC(=O)N(C)C[C@@H]1Oc2ncc(-c3cccc(C#N)c3)cc2C(=O)N([C@@H](C)CO)C[C@H]1C`, the activity (Tm shift, normalised) was 0.077% (inactive). Take `CO[C@H]1CN(C)C(=O)c2ccc(NC(=O)C3CCCC3)cc2OC[C@H](C)N(C(=O)CC2CC2)C[C@@H]1C`: the activity (Tm shift, normalised) is 0.031% (inactive). Regarding `Cc1ccccc1NC(=S)NNC(=O)c1cccc(Br)c1`, the activity (Tm shift, normalised) is 43.6% (active).

Take `COc1ccccc1C#Cc1cnc2c(c1)C(=O)N([C@H](C)CO)C[C@H](C)[C@H](CN(C)S(=O)(=O)c1cn(C)cn1)O2`: the activity (Tm shift, normalised) is 0.666% (inactive).

With `O=C(NC(=S)Nc1cccc2c(O)cccc12)c1cccc(Br)c1`, the activity (Tm shift, normalised) was -0.32% (inactive). The same measure for `CC(C)NC(=O)N(C)C[C@H]1OCCCC[C@@H](C)Oc2ccc(NC(=O)C3CCCCC3)cc2C(=O)N([C@H](C)CO)C[C@H]1C`: -0.185% (inactive).

For the compound `COc1cccc(S(=O)(=O)N2C[C@H](O)COC[C@H]3O[C@@H](CC(=O)N4CCN(c5ccccc5)CC4)CC[C@@H]32)c1`, the activity (Tm shift, normalised) was 0.06% (inactive). The same measure for `CO[C@H]1CN(C)C(=O)c2cc(NC(=O)C3CCC3)ccc2OC[C@H](C)N(C)C[C@H]1C`: -0.155% (inactive). The same measure for `O=C(c1ccncc1)c1ccc([N+](=O)[O-])cc1`: 43.1% (active).

Turning to `Cc1ccc(SCCC(=O)NCc2ccccn2)cc1`, the activity (Tm shift, normalised) was 0.257% (inactive). Take `CN1CCN(C(=O)C[C@H]2CC[C@H]3[C@@H](COC[C@H](O)CN3C(=O)c3ccc(F)cc3)O2)CC1`: the activity (Tm shift, normalised) is 0.268% (inactive). The figure for `O=C(NCCc1c[nH]c2ccc(Cl)cc12)c1ccc([N+](=O)[O-])cc1` is -0.153% (inactive); for `CN(C)C(=O)C[C@@H]1CC[C@H](NC(=O)NC2CCCC2)[C@H](CO)O1` it is -0.148% (inactive).

For `COCc1[nH]nc2c1C(c1ccccc1)N(c1ccccc1)C2=O` (stereo unspecified), the activity (Tm shift, normalised) is -0.061% (inactive). Turning to `CCN(CC)C(=O)C(=O)Nc1cccc(Br)c1`, the activity (Tm shift, normalised) is 43.2% (active).

As for `CCC(=O)N1C[C@@H](C)[C@@H](OC)CN(C)C(=O)c2ccc(NC(=O)C3CCCCC3)cc2OC[C@H]1C`, the activity (Tm shift, normalised) was 0.107% (inactive). The same measure for `N#C[C@@H]1[C@H](c2ccccc2)[C@H](CO)N1C(=O)CN1CCOCC1`: 0.041% (inactive); for `CC1CCN(S(=O)(=O)c2ccc3[nH]c(=O)ccc3c2)CC1`: 43.3% (active). As to `CSc1ccc(/C=N\NC(=O)CC(=O)NC(C)C)cc1`, the activity (Tm shift, normalised) is 43.1% (active). As to `O=C(CSc1nn(-c2ccc(F)cc2)c(=S)s1)NC1CCS(=O)(=O)C1` (stereo unspecified), the activity (Tm shift, normalised) is 0.458% (inactive). For the compound `Cc1ccc2[nH]c(=O)c(CC(=O)O)c(-c3ccccc3)c2c1`, the activity (Tm shift, normalised) is -0.089% (inactive).

As for `CCCN1[C@@H]2c3ccc(C4=CCCC4)c(=O)n3C[C@@H]2[C@@H](CO)[C@@H]1C(=O)NCc1ccccn1`, the activity (Tm shift, normalised) is -0.078% (inactive). The figure for `O=C(c1ccc2c(c1)N(Cc1ccc(F)cc1)C(=O)c1ccccc1S2(=O)=O)N1CCN(c2ccccn2)CC1` is 44.2% (active); for `CCC(=O)N1[C@@H](CO)[C@@H]2c3ccccc3N(C(=O)c3cnccn3)C[C@@H]21` it is -0.28% (inactive); for `C[C@@H]1CN([C@H](C)CO)S(=O)(=O)c2ccc(C#CC3(O)CCCC3)cc2O[C@@H]1CN(C)C(=O)c1cccnc1` it is -0.011% (inactive). The figure for `COc1ccccc1-c1cnc2c(c1)C(=O)N([C@@H](C)CO)C[C@H](C)[C@H](CN(C)CC1CCOCC1)O2` is 0.358% (inactive); for `CC(C)NC(=O)Nc1ccc2c(c1)C(=O)N([C@H](C)CO)C[C@H](C)[C@@H](CN(C)Cc1ccc3c(c1)OCO3)OCCCC[C@H](C)O2` it is -0.249% (inactive). The figure for `CC(C)c1nc2sc3c(c2c(=O)n1N)CC(C)(C)OC3` is 42.9% (active); for `C[C@@H]1CN([C@@H](C)CO)C(=O)c2cccc(NC(=O)Nc3ccc(C(F)(F)F)cc3)c2O[C@@H]1CN(C)S(=O)(=O)c1ccc(F)cc1` it is -0.433% (inactive).

On to `O=C(OCc1cc(Cl)ccc1OC(F)F)c1cccnc1`, for which the activity (Tm shift, normalised) is 43.6% (active). The figure for `O=C(NCC1CC1)[C@@H]1[C@@H](CO)[C@@H]2Cn3c(ccc(-c4ccccc4)c3=O)[C@H]1N2C(=O)C1CC1` is 0.292% (inactive); for `CCCN(C)C[C@@H]1OCCCC[C@@H](C)Oc2ccc(NS(=O)(=O)c3c(C)noc3C)cc2C(=O)N([C@H](C)CO)C[C@@H]1C` it is -0.518% (inactive); for `COCC(=O)N1CC2(C1)CN(C(=O)COC)[C@@H](CO)c1c2c2ccc(OC)cc2n1C` it is -0.043% (inactive).

Take `C[C@H]1CN([C@@H](C)CO)S(=O)(=O)c2ccc(C3=CCCC3)cc2O[C@H]1CN(C)C(=O)Cc1ccncc1`: the activity (Tm shift, normalised) is 0.421% (inactive). For the compound `CCOc1ccc(/C=C(/C#N)c2nnc(N3CCOCC3)n2-c2ccccc2)cc1OC`, the activity (Tm shift, normalised) is -0.121% (inactive).
